SSB-PriA inh – inhibitors of Klebsiella pneumoniae PriA binding to SSB C-terminal tail, primary screen, biochemical, AlphaScreen. PriA–SSB C-terminal tail interaction (Klebsiella pneumoniae). AlphaScreen SSBct-PriA binding, biotinylated peptide. inhibition, % at 33 µM. hit rate 0.6% among 430,000. AID 1272365, 2023; in the data active = inhibition mostly above about 37%, no sharp cut-off; inactive = mostly below about 20%;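 note: plate controls were negative control peptide for no effect and reference peptide for full effect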
PrP 5UTR inh – inhibition of PrP 5' UTR reporter expression | cell-based PrP 5' UTR mRNA reporter, plate reader | inhibition, % (no concentration beside the values) | hit rate 0.35% among 340,000 | AID 488862, 2010; in the data active = inhibition above about 52%; note: 0 = median of the neutral control wells
PfHsp40 rescue – rescue of yeast from PfHsp40 toxicity, primary screen, S. cerevisiae, ATP luminescence. S. cerevisiae expressing PfHsp40, growth rescue. growth rescue, % at 12.5 µM. hit rate 0.68% among 340,000. AID 504582, 2011; in the data active = growth rescue above about 28%, passing the limit was not always enough;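 note: yeast W303a lacking pdr1 and pdr3 grown in galactose medium; growth measured after three days at 30 °C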
MazF activator – activators of E. coli MazEF toxin-antitoxin RNase, primary screen, biochemical, fluorescence, uHTS; hit rate 0.32% among 350,000; FAM/BHQ RNA-DNA oligo cleavage fluorescence, 5 h; activation, % at 20 µM; Endoribonuclease toxin MazF (Escherichia coli (strain K12)), P0AE70; in the data active = activation above about 50%
Target sequence (P0AE70 whole entry, looked up): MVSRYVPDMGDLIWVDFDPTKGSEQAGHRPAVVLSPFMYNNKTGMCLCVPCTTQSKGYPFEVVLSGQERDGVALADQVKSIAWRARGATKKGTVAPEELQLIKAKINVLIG
PrPC surface inh – inhibitors of human cell surface prion protein PrPC, primary screen, cell-based, TR-FRET. TR-FRET read-out. hit rate 0.43% among 370,000. Major prion protein (Homo sapiens), P04156. inhibition, % at 13.8 µM. AID 720596, 2013; in the data active = inhibition above about 24%; note: 0% = median of the test wells and 100% = reference compound wells
The depositor's hits bear a star; . = not tested or not shown; + = active, no number. Most compounds without a hit are left out; they make up all but 1.8% or so of the library.

SMILES | SSB-PriA inh | PrP 5UTR inh | PfHsp40 rescue | MazF activator | PrPC surface inh
O=C(Cc1n[nH]c(=O)[nH]c1=O)N/N=C/c1c(O)ccc2ccccc12 | . | -20 | 0 | 71* | -13
O=C(c1ccccc1Cl)N1CCN(c2ccc(-c3ccccn3)nn2)CC1 | 147* | . | . | . | .
COC(=O)[C@@H]1C[C@@]2(O)[C@@H](O)[C@@H](O)[C@@H](O)C[C@H]2N1Cc1cc(OC)cc(OC)c1 | 101* | -31 | -1 | -8 | 12
Cc1cccc(C(=O)OCC(=O)NCCN2C(=O)CSC2=O)c1[N+](=O)[O-] | 2 | -1 | -2 | 6 | 4
COc1ccc(Cc2nc(-c3ccc(Cl)cc3)no2)cc1 | -63 | -46 | -1 | -16 | 10
Cc1cccc(OCCOC(=O)C2CCN(S(=O)(=O)c3ccc(C)c(C)c3)CC2)c1 | 47* | -11 | 1 | 0 | 4
N=C(N)c1ccc(Cl)cc1 | -9 | -20 | 0 | -3 | -1
Cc1ccc(NCN2C(=O)C(=O)c3ccccc32)nc1 | -20 | -28 | -2 | 1 | -1
COc1cccc(C(C)(O)c2nc(-c3cccc(C(=O)O)c3)cs2)c1 (stereo not given) | . | . | . | . | -4
Oc1[nH]c2ccccc2c1N=Nc1ccccc1F | -10 | -83 | -1 | + | -2
COC(=O)/C(C#N)=C/c1ccc(-c2ccc(S(N)(=O)=O)cc2)o1 | -4 | -26 | -2 | 6 | -9
O=C(Nc1ccc(-n2nncc2-c2ccco2)cc1)c1cc2ccccc2oc1=O | 46* | -30 | -1 | -37 | .
CCCCCCCCCCOC(=O)Cn1c(COc2ccccc2OC)[n+](C)c2ccccc21 | 12 | -17 | 316* | -76 | 20
Oc1cc2c(cc1CN1CCc3ccccc3C1)OCO2 | 8 | -17 | 0 | 1 | -7
O=[N+]([O-])c1cc2cccnc2c2ncccc12 | 48* | . | . | -1 | -7
Brc1ccc2nc(-c3ccco3)c(Cc3ccsc3)n2c1 | . | . | . | . | 34*
O=C(CSC1=NNC(c2ccccn2)S1)Nc1cccc(Cl)c1 (stereo not given) | 42* | -24 | 17 | 13 | 3
CCN(C(=O)COC(=O)c1cccc2ccccc12)c1c(N)n(Cc2ccccc2)c(=O)[nH]c1=O | -5 | 9 | 1 | -1 | 7
N#Cc1cccc(C(=O)N2CCC(CSCc3ccco3)CC2)c1 | 3 | . | . | . | .
CCC1CCc2c(c3ccccc3[nH]c2=O)O1 (stereo not given) | 87* | -9 | -1 | -13 | -1
CC(C)(C)c1cc(C(=O)NN=Cc2ccco2)n[nH]1 | -4 | . | . | . | .
COC(=O)c1cccc(N2CCCC2=O)c1 | -6 | -5 | -1 | 6 | 2
CC(C)Cn1c(N)c(C(=O)COC(=O)CCNS(=O)(=O)c2ccccc2)c(=O)n(C)c1=O | 5 | -8 | 0 | 10 | 6
COC(=O)C1=NNC2(c3ccc(Cl)cc3)C(=O)N(c3ccc(Cl)cc3)C(=O)C12 (stereo not given) | 7 | -12 | 45* | 2 | -1
CC(CC(=O)Nc1ccc2c(c1)OCCO2)c1ccccc1 (stereo not given) | -16 | -40 | 2 | 6 | -6
SMILES | SSB-PriA inh | PrP 5UTR inh | PfHsp40 rescue | MazF activator | PrPC surface inh
O=C1C=CC(=O)N1c1ccc2ccccc2c1 | -14 | -13 | 766* | 8 | 11
CC(=O)Nc1ccc(-c2csc(NC(=O)CC(NC(C)=O)c3ccccc3)n2)cc1 (stereo not given) | -3 | -34 | 0 | 13 | 2
Cc1ccc(N2CC(NC(=O)NCCCn3ccnc3)CC2=O)cc1C (stereo not given) | 51* | . | . | . | .
CCCN1CCCc2cc(CCNS(=O)(=O)c3cccc(F)c3)ccc21 | 65* | . | . | . | .
Cc1c(Nc2ccccc2C(=O)c2ccccc2)nc2ccccc2c1-c1ccccc1 | -16 | . | . | . | .
C[C@@]12CCC=C[C@H]1[C@H](c1ccc3ccccc3c1)N(Cc1ccccc1)C2=O | -10 | -7 | 1 | -2 | 1
C/C(=N\NS(=O)(=O)c1ccc([N+](=O)[O-])cc1)c1c[nH]c2ccccc12 | . | -1 | -2 | 52* | -10
O=C(NCCn1nc(-c2ccco2)ccc1=O)Nc1ccc(Cl)cc1 | -2 | . | . | . | .
CCOc1ccc(Cn2c3ccc(OC)cc3c3nc4ccccc4nc32)cc1 | -20 | -19 | 0 | 65* | -3

Source: PubChem BioAssay
